This passage reports Percent Effect results from ChEMBL document CHEMBL3988442, “University of Dundee, Small-Polar-MMV Screening Library” (2021).

What all share (set-up): scale not given: direction of the effect not stated beside the values
In assay [1] the target is Protein translocase subunit SecA (Escherichia coli (strain K12)) (UniProt P10408). The assay can be described thus: Assay to Identify E. coli SecA ATPase Inhibitors. Format: functional. The following applies: 30 µM.
Assay [2] concerns the target T1, Ubiquitin-activating enzyme e1, putative (Leishmania donovani (strain BPK282A1)) (UniProt E9BSI1).
T1 sequence (whole entry): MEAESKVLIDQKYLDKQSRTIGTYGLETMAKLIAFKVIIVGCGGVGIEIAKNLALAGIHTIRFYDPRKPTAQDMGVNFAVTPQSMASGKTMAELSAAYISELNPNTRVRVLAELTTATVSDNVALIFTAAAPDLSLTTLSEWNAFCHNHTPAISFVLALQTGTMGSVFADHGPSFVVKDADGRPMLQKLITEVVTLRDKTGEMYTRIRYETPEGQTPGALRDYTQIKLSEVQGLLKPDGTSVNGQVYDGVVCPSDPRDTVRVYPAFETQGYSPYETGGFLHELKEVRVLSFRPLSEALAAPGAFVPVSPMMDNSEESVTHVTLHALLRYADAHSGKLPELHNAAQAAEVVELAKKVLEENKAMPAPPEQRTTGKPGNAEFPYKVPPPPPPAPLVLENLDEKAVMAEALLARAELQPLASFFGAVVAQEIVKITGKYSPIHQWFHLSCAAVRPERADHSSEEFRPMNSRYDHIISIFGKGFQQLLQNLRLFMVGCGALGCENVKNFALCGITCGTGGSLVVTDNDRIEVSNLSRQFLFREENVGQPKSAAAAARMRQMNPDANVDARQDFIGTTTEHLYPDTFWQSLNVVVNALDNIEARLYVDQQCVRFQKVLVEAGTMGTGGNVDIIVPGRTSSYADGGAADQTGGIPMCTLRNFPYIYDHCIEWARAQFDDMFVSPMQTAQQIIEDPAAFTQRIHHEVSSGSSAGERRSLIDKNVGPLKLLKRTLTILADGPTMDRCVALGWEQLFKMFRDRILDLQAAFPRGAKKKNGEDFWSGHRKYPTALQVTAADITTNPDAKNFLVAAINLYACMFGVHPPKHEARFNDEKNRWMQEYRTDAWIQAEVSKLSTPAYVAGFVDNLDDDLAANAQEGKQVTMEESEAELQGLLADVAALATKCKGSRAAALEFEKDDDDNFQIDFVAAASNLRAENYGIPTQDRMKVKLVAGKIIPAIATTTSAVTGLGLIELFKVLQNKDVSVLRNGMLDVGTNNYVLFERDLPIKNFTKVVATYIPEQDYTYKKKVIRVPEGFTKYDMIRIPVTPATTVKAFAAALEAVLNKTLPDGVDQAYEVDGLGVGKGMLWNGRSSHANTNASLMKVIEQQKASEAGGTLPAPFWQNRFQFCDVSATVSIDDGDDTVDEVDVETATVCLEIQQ
Put plainly: Leishmania donovani Ubiquitin Activating Enzyme (LdE1). The following applies: 30 µM. Format: functional.

Assay [3] addresses Sialic acid-binding Ig-like lectin 9 (Homo sapiens) (UniProt Q9Y336). Put plainly: Hs-Siglec9 ALPHAscreen SOP 20170721. The note with it: 10 µM. For orientation: In Alpha technology, singlet oxygen from a donor bead excites a nearby acceptor bead.
For the next assay, the system named is Trypanosoma cruzi. The assay can be described thus: Trypanosoma cruzi phosphomannomutase and mannose-1-phosphate guanylyltransferase assay. The following applies: 10 µM. Format: functional.
For assay [4], the target named is T2, Arginase-2, mitochondrial (Homo sapiens) (UniProt P78540).
T2 sequence (whole entry): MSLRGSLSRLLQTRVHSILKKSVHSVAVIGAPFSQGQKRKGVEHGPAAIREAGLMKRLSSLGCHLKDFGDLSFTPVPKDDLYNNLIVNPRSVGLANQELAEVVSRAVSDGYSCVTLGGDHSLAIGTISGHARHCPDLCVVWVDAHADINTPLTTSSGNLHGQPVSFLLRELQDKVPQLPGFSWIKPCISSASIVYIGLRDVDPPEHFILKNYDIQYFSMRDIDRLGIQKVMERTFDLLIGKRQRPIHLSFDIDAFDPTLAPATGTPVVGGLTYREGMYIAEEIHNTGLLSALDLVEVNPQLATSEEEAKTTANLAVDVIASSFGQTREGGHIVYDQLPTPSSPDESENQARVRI
Put plainly: in vitro enzyme assay to detect the production of urea directly proportional to the activity of Arginase II. Further: in the data most compounds retested in dose-response had high values. Format: functional. The note with it: 33.3 µM.

Assay [5] deals with T3, Proteasome subunit beta (Trypanosoma cruzi) (UniProt O96673).
T3 sequence (whole entry): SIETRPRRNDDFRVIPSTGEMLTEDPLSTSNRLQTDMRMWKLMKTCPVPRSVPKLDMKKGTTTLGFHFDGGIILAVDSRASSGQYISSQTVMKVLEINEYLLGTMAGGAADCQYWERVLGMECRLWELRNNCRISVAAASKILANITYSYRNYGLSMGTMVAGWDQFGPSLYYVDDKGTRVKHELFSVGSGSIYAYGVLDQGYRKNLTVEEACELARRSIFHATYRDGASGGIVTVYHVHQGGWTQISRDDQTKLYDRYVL
The assay can be described thus: Trypanosoma cruzi proteasome chymotrypsin-like activity (TcProtChymo) assay. Further: in the data most compounds retested in dose-response had high values. Format: functional. The following applies: 9.37 µM.

The species entered for the next assay is Homo sapiens. The assay can be described thus: To identify inhibition of the IFN signalling (Jak-Stat) pathway via expression of an eGFP reporter gene under the control of an IFN-stimulated response element (ISRE) containing MxA promoter. The note with it: 30 µM. Format: functional.
Assay [6] addresses T4, Tyrosyl-tRNA synthetase, putative (Trypanosoma cruzi (strain CL Brener)) (UniProt Q4DSP6).
T4 sequence (whole entry): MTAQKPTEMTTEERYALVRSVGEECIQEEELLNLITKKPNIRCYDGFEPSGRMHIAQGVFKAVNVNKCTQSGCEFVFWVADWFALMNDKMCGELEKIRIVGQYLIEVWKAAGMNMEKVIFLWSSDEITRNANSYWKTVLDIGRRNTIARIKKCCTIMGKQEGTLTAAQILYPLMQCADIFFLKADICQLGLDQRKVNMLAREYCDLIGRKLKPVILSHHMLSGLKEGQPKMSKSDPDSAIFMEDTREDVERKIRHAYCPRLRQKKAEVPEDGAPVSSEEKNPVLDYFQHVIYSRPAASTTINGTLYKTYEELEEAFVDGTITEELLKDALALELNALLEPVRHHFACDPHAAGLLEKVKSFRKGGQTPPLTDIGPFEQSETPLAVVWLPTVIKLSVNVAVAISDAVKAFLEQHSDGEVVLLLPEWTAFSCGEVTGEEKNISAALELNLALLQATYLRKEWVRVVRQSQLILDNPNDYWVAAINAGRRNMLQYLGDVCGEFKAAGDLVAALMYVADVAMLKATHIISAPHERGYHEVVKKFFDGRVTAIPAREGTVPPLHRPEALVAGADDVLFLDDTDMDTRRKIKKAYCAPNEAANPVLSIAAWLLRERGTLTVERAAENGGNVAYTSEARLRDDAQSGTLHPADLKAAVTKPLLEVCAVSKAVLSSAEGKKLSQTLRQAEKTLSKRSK
Put plainly: Trypanosoma cruzi tyrosyl tRNA synthetase (TcYRS) _High Tyrosine SOP. Further: in the data most compounds retested in dose-response had high values. The following applies: 30 µM. Format: functional.

Assay [7] addresses T4, Tyrosyl-tRNA synthetase, putative (Trypanosoma cruzi (strain CL Brener)). The assay can be described thus: Trypanosoma cruzi tyrosyl tRNA synthetase (TcYRS) SOP. Format: functional. The note with it: 30 µM.
Assay [8] deals with Chromo domain-containing protein 1 (Saccharomyces cerevisiae (strain ATCC 204508 / S288c) (Baker's yeast)) (UniProt P32657). Put plainly: ScCHD-1 Enzyme Inhibition Assay. Further: in the data most compounds retested in dose-response had high values. Format: functional. The note with it: 30 µM.
Chromo domain-containing protein 1 (Saccharomyces cerevisiae (strain ATCC 204508 / S288c) (Baker's yeast)), sequence (P32657 whole entry, the tested form may be a part): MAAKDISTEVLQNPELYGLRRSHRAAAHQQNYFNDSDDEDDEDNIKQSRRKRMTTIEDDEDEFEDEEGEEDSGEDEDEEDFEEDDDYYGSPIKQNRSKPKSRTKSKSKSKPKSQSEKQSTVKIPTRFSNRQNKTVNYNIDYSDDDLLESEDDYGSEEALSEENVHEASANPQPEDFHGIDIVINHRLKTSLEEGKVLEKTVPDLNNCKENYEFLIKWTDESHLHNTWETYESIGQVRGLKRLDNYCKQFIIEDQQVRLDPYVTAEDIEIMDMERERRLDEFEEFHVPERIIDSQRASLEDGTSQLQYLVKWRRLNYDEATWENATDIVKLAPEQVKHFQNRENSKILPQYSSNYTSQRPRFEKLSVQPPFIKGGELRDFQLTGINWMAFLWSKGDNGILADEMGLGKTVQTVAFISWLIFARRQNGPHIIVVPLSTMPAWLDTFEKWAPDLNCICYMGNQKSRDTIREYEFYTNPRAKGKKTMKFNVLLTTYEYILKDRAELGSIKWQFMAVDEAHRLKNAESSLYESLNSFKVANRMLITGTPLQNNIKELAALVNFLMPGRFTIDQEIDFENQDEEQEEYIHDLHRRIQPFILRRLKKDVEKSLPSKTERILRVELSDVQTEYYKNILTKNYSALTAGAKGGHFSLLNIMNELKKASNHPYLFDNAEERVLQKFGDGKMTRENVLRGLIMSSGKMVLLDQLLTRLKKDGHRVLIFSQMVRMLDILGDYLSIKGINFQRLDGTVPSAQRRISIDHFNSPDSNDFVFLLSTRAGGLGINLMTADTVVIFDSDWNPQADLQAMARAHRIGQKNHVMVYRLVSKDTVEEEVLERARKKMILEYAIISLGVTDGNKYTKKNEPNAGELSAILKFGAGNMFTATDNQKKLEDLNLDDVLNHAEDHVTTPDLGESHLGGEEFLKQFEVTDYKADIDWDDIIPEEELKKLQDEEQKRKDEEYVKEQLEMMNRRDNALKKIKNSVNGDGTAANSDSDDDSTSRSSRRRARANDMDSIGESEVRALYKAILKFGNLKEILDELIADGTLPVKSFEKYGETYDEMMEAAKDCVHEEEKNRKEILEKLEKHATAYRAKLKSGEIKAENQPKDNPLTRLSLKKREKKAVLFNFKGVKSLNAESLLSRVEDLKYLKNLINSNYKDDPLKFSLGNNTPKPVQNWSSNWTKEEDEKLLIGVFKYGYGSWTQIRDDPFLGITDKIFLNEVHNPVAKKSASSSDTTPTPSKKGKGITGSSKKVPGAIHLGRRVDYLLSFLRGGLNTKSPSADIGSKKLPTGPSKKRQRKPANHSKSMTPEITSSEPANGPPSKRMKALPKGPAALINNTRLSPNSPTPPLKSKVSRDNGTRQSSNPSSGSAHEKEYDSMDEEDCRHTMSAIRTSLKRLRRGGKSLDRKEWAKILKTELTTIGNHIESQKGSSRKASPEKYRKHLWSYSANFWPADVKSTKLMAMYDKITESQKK

For some assays here: Measured potencies and affinities stand elsewhere.

Sialic acid-binding Ig-like lectin 9 (Homo sapiens), sequence (Q9Y336 whole entry): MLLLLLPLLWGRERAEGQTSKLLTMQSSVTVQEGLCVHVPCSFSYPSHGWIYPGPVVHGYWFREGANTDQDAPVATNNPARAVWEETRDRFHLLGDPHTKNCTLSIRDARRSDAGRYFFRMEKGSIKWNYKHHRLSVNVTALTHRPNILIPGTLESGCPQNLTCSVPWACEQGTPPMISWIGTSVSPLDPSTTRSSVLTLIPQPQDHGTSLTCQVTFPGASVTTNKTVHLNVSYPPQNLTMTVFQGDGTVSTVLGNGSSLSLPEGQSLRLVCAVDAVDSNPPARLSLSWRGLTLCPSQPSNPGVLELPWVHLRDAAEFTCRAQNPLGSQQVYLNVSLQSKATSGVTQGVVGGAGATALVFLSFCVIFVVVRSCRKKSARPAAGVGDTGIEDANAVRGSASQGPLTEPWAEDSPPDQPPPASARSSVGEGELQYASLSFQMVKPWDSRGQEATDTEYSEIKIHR
Protein translocase subunit SecA (Escherichia coli (strain K12)), sequence (P10408 whole entry): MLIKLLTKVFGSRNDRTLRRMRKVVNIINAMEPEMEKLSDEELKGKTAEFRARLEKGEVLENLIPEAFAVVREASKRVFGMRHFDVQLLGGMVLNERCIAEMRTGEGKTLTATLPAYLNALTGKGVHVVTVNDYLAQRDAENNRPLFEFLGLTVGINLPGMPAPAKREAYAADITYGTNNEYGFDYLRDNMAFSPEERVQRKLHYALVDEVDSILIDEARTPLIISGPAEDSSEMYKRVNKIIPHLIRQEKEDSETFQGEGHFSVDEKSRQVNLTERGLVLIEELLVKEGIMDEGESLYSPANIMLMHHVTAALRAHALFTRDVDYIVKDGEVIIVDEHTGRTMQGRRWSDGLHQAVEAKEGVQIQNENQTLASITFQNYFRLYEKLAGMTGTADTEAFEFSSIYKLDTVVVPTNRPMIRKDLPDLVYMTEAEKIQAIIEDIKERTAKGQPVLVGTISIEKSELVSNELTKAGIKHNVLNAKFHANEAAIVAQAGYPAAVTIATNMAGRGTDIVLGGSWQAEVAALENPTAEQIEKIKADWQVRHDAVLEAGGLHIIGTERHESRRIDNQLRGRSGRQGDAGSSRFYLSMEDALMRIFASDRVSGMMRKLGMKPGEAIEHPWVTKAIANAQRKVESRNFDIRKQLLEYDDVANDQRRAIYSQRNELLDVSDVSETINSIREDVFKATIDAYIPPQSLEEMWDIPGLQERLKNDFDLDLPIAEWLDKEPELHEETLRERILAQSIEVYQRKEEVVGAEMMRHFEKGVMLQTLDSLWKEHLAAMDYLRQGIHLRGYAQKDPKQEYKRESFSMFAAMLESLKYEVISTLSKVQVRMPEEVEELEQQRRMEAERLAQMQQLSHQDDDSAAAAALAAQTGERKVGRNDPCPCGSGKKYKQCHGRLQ

As for `Cc1ccc([C@@H]2CN(C(=O)c3cccnn3)C[C@H]2NC(=O)C2CC2)cc1`, the Percent Effect in [1] was -10.6%; in assay [2], 5.41%; in assay [3] it was 16.9%; in the assay with Trypanosoma cruzi, 4.17%; in [4], 4.54%; in assay [5], 13.2%. Moreover, the Percent Effect in the assay filed under Homo sapiens was 3.04%; in assay [6], 5.85%; in assay [7], 19.5%; in assay [8], -1.62%.
As to `CCc1ccc(NC(=O)C2OC(c3cccs3)=NN2C(C)=O)cc1` (stereo not given), the Percent Effect was -5.81% in assay [1]; 12% in assay [2]; -5.11% in assay [3]; 3.94% with Trypanosoma cruzi; -0.443% in assay [4]; 19.2% in assay [5]. The Percent Effect was 14.4% in the assay filed under Homo sapiens, 1.06% in assay [6], 10% in assay [7] and -26.1% in [8].
In the case of `Cc1nc(-c2nnc[nH]2)sc1C(=O)N(Cc1cccnc1)C1CC1`, the Percent Effect in assay [1] was -4.44%; in assay [2] it was 12.8%; in assay [3], -5.72%; in the assay on Trypanosoma cruzi it was 6.67%; in assay [4] it was -0.41%; in assay [5] it was 7.42%. The Percent Effect in the assay listed under Homo sapiens was 9.73%; in assay [6], 2.39%; in assay [7] it was 18.1%; in assay [8], -6.07%.
In the case of `Cc1cc(CNc2cc(Cl)ccc2OCCS(C)(=O)=O)no1`, the Percent Effect in assay [1] is -0.942%; in assay [2], 5.13%; in assay [3], -13.6%; in the assay with Trypanosoma cruzi, 7.42%; in [4], -1.23%; in assay [5], -4.01%. Also, the Percent Effect in the assay listed under Homo sapiens was -4.69%; in [6] it was 2.39%; in assay [7], 10.8%; in [8] it was 0.127%.
For `Cc1ccccc1CN(C)Cc1nc2c(cnn2C)c(=O)[nH]1`, the Percent Effect in assay [1] was -0.754%; in [2], 10.3%; in assay [3], -3.07%; in the assay on Trypanosoma cruzi it was 1.41%; in assay [4], -0.82%; in [5], 16.8%. The Percent Effect in the assay filed under Homo sapiens was 7.6%; in assay [6], 8.13%; in assay [7] it was 18.1%; in assay [8] it was -3.59%.
Turning to `CCCS(=O)(=O)N1CCN(c2ccnc(N3CCCC3)n2)CC1`, the Percent Effect is -0.256% in [1]; 0% in assay [2]; 12.4% in assay [3]; 6.89% with Trypanosoma cruzi; 8.04% in assay [4]; 6.85% in assay [5]. For the same compound, the Percent Effect was -21.8% in the assay listed under Homo sapiens, 2.66% in [6], 4.88% in [7] and -3% in [8].
On to `CN(C)c1ccccc1C(=O)N1C[C@@H](CN2CCOCC2)[C@@H](CO)C1`, for which the Percent Effect is -7.18% in [1]; 5.41% in assay [2]; 5.57% in assay [3]; 6.69% with Trypanosoma cruzi; -0.35% in assay [4]; 18.3% in assay [5]. Besides, the Percent Effect was 22.3% in the assay listed under Homo sapiens, 7.98% in assay [6], 19.5% in assay [7] and -2.44% in [8].
Take `Cc1cnn(CC2CN(CC(=O)N3CCc4ccccc43)CCO2)c1` (stereo not given): the Percent Effect was -4.43% in assay [1]; 8% in [2]; 4.38% in assay [3]; -0.803% with Trypanosoma cruzi; 3.55% in assay [4]; 3.48% in assay [5]. The Percent Effect in the assay listed under Homo sapiens is 6.22%; in assay [6], 4.74%; in [7], -5.13%; in [8] it was -9.1%.
For the compound `CCOC1COC2(CCN(Cc3ccc4c(c3)OCO4)CC2)C1` (stereo not given), the Percent Effect was -2.81% in assay [1]; 19.5% in assay [2]; 5.28% in assay [3]; -1.13% in the assay on Trypanosoma cruzi; 3.65% in assay [4]; 5.06% in assay [5]. Moreover, the Percent Effect in the assay filed under Homo sapiens is 17.9%; in assay [6], 8.7%; in [7] it was 12.5%; in assay [8] it was -4.64%.
Regarding `CCC(NC(=O)c1ccco1)c1ccccc1OCC(=O)N1CCCC1` (stereo not given), the Percent Effect was -0.841% in [1]; 20.5% in assay [2]; -7.21% in assay [3]; 8.92% in the assay with Trypanosoma cruzi; -5.33% in assay [4]; 12.5% in assay [5]. Also, the Percent Effect in the assay filed under Homo sapiens is 13.3%; in [6], 3.35%; in assay [7], 22.9%; in assay [8], -5.94%.
Take `COC1CC2(CCN(Cc3ccc4c(c3)OCO4)CC2)C1`: the Percent Effect in [1] was -2.7%; in assay [2] it was 24.7%; in [3], -4%; in the assay with Trypanosoma cruzi it was -2.63%; in [4], 1.83%; in assay [5] it was 10%. Moreover, the Percent Effect in the assay listed under Homo sapiens is -11.4%; in assay [6], 6.76%; in assay [7], 12.5%; in assay [8] it was -8.26%.
